Some test systems named below: HL-60(TB) leukemia; HT29 colon; SNB-75 CNS; SNB-19 CNS; U251 CNS; PC-3 prostate; SK-MEL-5 melanoma; UACC-62 melanoma; LOX IMVI melanoma; SK-MEL-28 melanoma; SK-MEL-2 melanoma; SN12C renal; UO-31 renal; TK-10 renal; ACHN renal; CAKI-1 renal; A498 renal; CCRF-CEM leukemia; EKVX NSCLC.
Common to all, as to experiment: NCI-60 one-dose screen, 48 h (100 = growth as untreated, 0 = no growth, -100 = all killed)
What all share (conditions): 10 µM unless noted

Where “and” joins values, the source holds several entries; their conditions need not be identical. Identical values can stand only once. Compounds without any hit were thinned out: in the full panel of roughly 83,000, 20% have a hit.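 Method: cells in 96-well plates; compound added at one concentration; 48 h incubation; percent growth measured; values under 10 scored active.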 Unmarked numbers belong to inactive results. Calls of active or inactive are those of the source.

As to `CCOC(=O)C1=C(C)/C(=C\c2[nH]c(C)c(C(=O)OCC)c2C)N=C1C`, the growth in the experiment on HL-60(TB) leukemia was 41.6%.
`CNC(=O)CCl`: the growth is 102% in the experiment with HT29 colon; 96% in the experiment with SNB-75 CNS; 104% in the experiment on SNB-19 CNS; 94.7% with U251 CNS; 94.6% with PC-3 prostate; 96.4% in the experiment with SK-MEL-5 melanoma. The growth in the experiment with UACC-62 melanoma was 96.1%; in the experiment with LOX IMVI melanoma it was 100%; in the experiment on SK-MEL-28 melanoma it was 107%; in the experiment on SK-MEL-2 melanoma it was 101%; with SN12C renal, 96.9%; with UO-31 renal it was 96.5%. Besides, the growth in the experiment with TK-10 renal was 99.9%; in the experiment on ACHN renal it was 114%; in the experiment with CAKI-1 renal it was 94.9%; in the experiment on A498 renal it was 92.1%; in the experiment on HL-60(TB) leukemia, 119%; in the experiment on CCRF-CEM leukemia, 94%.
Consider `CCOC(=O)C1C(C=C(C)C)C1(C)C` (configuration not stated), for which the growth was 116% in the experiment with HT29 colon; 103% in the experiment on SNB-19 CNS; 99.3% with U251 CNS; 93% with PC-3 prostate; 109% in the experiment on SK-MEL-5 melanoma; 99.8% in the experiment with UACC-62 melanoma. The growth in the experiment with LOX IMVI melanoma was 104%; in the experiment on SK-MEL-2 melanoma it was 121%; in the experiment with EKVX NSCLC it was 110%; in the experiment on SN12C renal, 104%; with UO-31 renal, 120%; with TK-10 renal, 107%. Also, the growth is 100% with ACHN renal; 95.8% in the experiment with CAKI-1 renal; 105% with A498 renal; 117% in the experiment on HL-60(TB) leukemia; 82.6% with CCRF-CEM leukemia.
Turning to `O=[N+]([O-])c1ccc2scc3c4ccccc4nc-3c2c1`, the growth was -47% (active) with HT29 colon; -42% (active) with SNB-75 CNS; -92.4% (active) in the experiment on U251 CNS; -53.4% (active) in the experiment on PC-3 prostate; 8.28% (active) in the experiment on SK-MEL-5 melanoma; -61% (active) in the experiment on UACC-62 melanoma. Besides, the growth in the experiment on LOX IMVI melanoma is -87.1% (active); with SK-MEL-28 melanoma it was -56.1% (active); with SK-MEL-2 melanoma, -63.2% (active); with EKVX NSCLC it was 37.1%; in the experiment on SN12C renal, -36% (active); in the experiment with UO-31 renal it was -85.4% (active). The growth was -53.7% (active) in the experiment with TK-10 renal; -97.5% (active) in the experiment on ACHN renal; -40.6% (active) in the experiment with CAKI-1 renal; 44.9% with A498 renal; 1.24% (active) in the experiment on HL-60(TB) leukemia; -12.3% (active) with CCRF-CEM leukemia.
`NC(=O)Oc1cc(OC(N)=O)cc(N(CCCl)CCCl)c1`: the growth in the experiment with HT29 colon is 64.1%; in the experiment on SNB-75 CNS, 49.2%; in the experiment with SNB-19 CNS it was 74.6%; with PC-3 prostate, 71.7%; in the experiment on SK-MEL-5 melanoma it was 73.3%; in the experiment on UACC-62 melanoma it was 46.2%. For the same molecule, the growth was 42.6% with LOX IMVI melanoma; 82.5% with SK-MEL-28 melanoma; 93.2% with SK-MEL-2 melanoma; 37.5% in the experiment on SN12C renal; 34.5% with UO-31 renal; 103% with TK-10 renal. Also, the growth in the experiment with ACHN renal is 15.7%; in the experiment on CAKI-1 renal it was -24.7% (active); in the experiment with CCRF-CEM leukemia it was 13.4%.
`NNC(=S)N/N=C(\C(=O)Nc1cccc(O)c1)C1C(=O)NC(=S)NC1=O`: the growth with UACC-62 melanoma is 90.4% [100 µM] and 91% [100 µM]; with TK-10 renal it was 132% [100 µM] and 93% [100 µM].
For the molecule `O=C1C(=C(O)c2ccccc2)C(=O)c2ccccc21`, the growth in the experiment with HL-60(TB) leukemia is 97.6%.

Source of the values: PubChem BioAssay (NCI).
